This is part of a sample that, as a whole, favours compounds with a hit. Of some 83,000 tested, about 20% had one in any assay.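 Note: values are percent growth. 100 is the growth of untreated cells, values between 100 and 0 indicate rising inhibition; between -100 and 0 indicates cell death.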 Unmarked numbers belong to inactive results. Activity calls are given as the source filed them. Rule for the calls: active = growth percent below 10; inactive = the rest.
Assays:
Experiment in all cases: NCI-60 one-dose screen, 48 h (100 = growth as untreated, 0 = no growth, -100 = all killed)
NCI-H23 lung = details: 10 µM unless noted
NCI-H226 lung = details: 10 µM unless noted
NCI-H322M lung = details: 10 µM unless noted
HOP-62 NSCLC = details: 10 µM unless noted
NCI-H460 lung = details: 10 µM unless noted
HOP-92 NSCLC = details: 10 µM unless noted
A549/ATCC NSCLC = details: 10 µM unless noted
786-0 renal = details: 10 µM unless noted
COLO 205 colon = details: 10 µM unless noted
DU-145 prostate = details: 10 µM unless noted
K-562 leukemia = details: 10 µM unless noted
MALME-3M melanoma = details: 10 µM unless noted
MDA-MB-231 breast = details: 10 µM unless noted
RXF 393 renal = details: 10 µM unless noted
SF-268 CNS = details: 10 µM unless noted
SF-295 CNS = details: 10 µM unless noted
SF-539 CNS = details: 10 µM unless noted
UACC-257 melanoma = details: 10 µM
M14 melanoma = details: 10 µM unless noted

Structure (SMILES)	growth (NCI-H23 lung)	growth (NCI-H226 lung) [%]	growth (NCI-H322M lung) [%]	growth (HOP-62 NSCLC) [%]	growth (NCI-H460 lung)	growth (HOP-92 NSCLC)	growth (A549/ATCC NSCLC)	growth (786-0 renal)	growth (COLO 205 colon)	growth (DU-145 prostate)	growth (K-562 leukemia)	growth (MALME-3M melanoma)	growth (MDA-MB-231 breast)	growth (RXF 393 renal)	growth (SF-268 CNS) [%]	growth (SF-295 CNS)	growth (SF-539 CNS)	growth (UACC-257 melanoma) [%]	growth (M14 melanoma)
COc1cc(OC)c(C(=O)/C=C/c2ccc(C(F)(F)F)cc2)c(OC)c1	42.3%	64.7	62	55.1	23.1%	96.8%	53.5%	45.4%	86.9%	11.9%	32.3%	75.3%	59.7%	41.1%	55.9	69.9%	68.7%	62.5	59%
CCO/C=N/NC(=O)c1ccncc1	102%	106	107	103	104%	104%	106%	105%	110%	105%	108%	106%	109%	109%	101	116%	111%		114%
COc1ccc(C(=O)c2cc(OC)c(OC)c(OC)c2)cc1/C=C/C(=O)c1ccc(O)cc1	18.5%	58.5	70.7	88.9	9.99% (active)	42.8%	68.9%	26.4%	54.3%	26.4%	19%	91.6%	35%	35.1%	12.8	29.9%	0.251% (active)	36	15.8%
O=S(=O)(NCCCNc1cc(-c2cn(-c3ccccc3)nc2-c2cccc(O)c2)ccn1)c1cccc2ccccc12	44.9%	38.7	44.3	47.3	18%	11.8%	35.8%	-9.71% (active)	-65.5% (active)	49.7%	1.39% (active)	-1.89% (active)	4.29% (active)	32.1%	39.9	-19.9% (active)	33.3%		28.2%
COc1cc(-c2cc(/C=C3\CCCCC3=O)[nH]n2)cc(OC)c1OC	95.5%	94.6	95.3	99.3	104%	86.4%	95.1%	98.1%	108%	95.4%	79.4%	101%	94.6%	96.1%	96.8	96.4%	103%	95	101%
CCn1c(=O)c2c(=O)c3c4c(oc3oc2c2ccccc21)C(=O)c1ccccc1C4=O	66.8%	99.4	97.7	80.3	83.7%	50.8%	82.4%	105%	110%	92.4%	28.6%	113%	6.33% (active)	106%	84.3	95.1%	89.9%	90.6	89.8%
CCn1cc(C(=O)O)c(=O)c2cc(F)c(N3CCN(S(=O)(=O)c4c(C)cc(C)cc4C)CC3)cc21	77.7%	87.4	83.5	71.5	82.8%	76.9%	78%	102%	93.2%	99.5%	79.9%	90.3%	83.7%	88.9%	83.7	48.4%	79.9%	106	75.6%
CC1Cc2c(N(C)C)ncnc2N(C)c2ccc(Cl)cc21 (configuration not stated)	50.1%	85.6	73.2	41.9	14.5%	58%	55.8%	31.1%	36%	52.4%	14.3%	51.4%	55%	42.6%	44.5	3.45% (active)	4.81% (active)		22.2%
CCN1C(=O)N(CC)C2C1NN=c1s/c(=C\c3ccccn3)c(=O)n12 (configuration not stated)	34.5%	92.2	45.8	11.6	8.89% (active)	37.3%	32.5%	22.3%	-2.81% (active)	9.45% (active)	8.75% (active)	22.4%	45.5%		74.2	3.21% (active)	-19.8% (active)		13%
Nc1c(C(=O)c2ccc(F)cc2)sc2nc3c(cc12)CCCC3	77.9%	85.4	81.3	91.1	90.3%	61.3%	70.9%	85.3%	84.8%	77.9%	25.8%	31.7%	85.7%	56%	87.4	72.6%	95.3%	95	71%
CCC(c1ccc(OC)cc1)C(CC)c1ccc(O)c(CN2CCCC2)c1 (configuration not stated)	9.32% (active)	31.7	14.4	30.9	-47.2% (active)	-34.7% (active)	33.1%	4.61% (active)	-85% (active)	43.3%	-32.1% (active)	-56.1% (active)		-31.1% (active)	21.2	-51.2% (active)	-18.9% (active)		-47.4% (active)
COc1ccc2c(c1)C=CC(C#N)N2C(=O)c1ccccc1 (configuration not stated)	26.4%	61.6	53.9	34.6	5.09% (active)	34%	21.2%	23.4%	-43.7% (active)	3.08% (active)	7.66% (active)	66.8%	25.4%	30.4%	34	-1.96% (active)	-21.2% (active)		15.9%
Nc1nc(N)c2nc(CNc3ccc(C(=O)CC(CCC(=O)O)C(=O)O)cc3)cnc2n1 (configuration not stated)	31.4%	38.2	47.5	39.8	19.8%	-3.77% (active)	2.47% (active)	20.9%	66%	28.9%	58.3%	111%	101%	19.3%	29.7	37.8%	20.5%		27.1%
Oc1ccc(N=Cc2ccccc2)cc1	88.5%	111	103	115	102%	51.9%	103%		113%	89.5%	32.6%	83.5%		114%	95.9	112%	94.9%	106	91.5%
CC(Br)C(O)c1cc2c(cc1Br)OCO2 (configuration not stated)	100%	106	111	102	112%	104%	103%	100%	120%	109%	101%	109%	111%	104%	104	110%	105%		96%
COc1ccc(-n2cnc3c(sc4ncc(Cl)cc43)c2=O)cc1	93.4%	97.8	45.7	96.9	49.1%	42.9%	67%	76.8%	113%	83.6%	87.9%	88.2%	113%	106%	65.8	44.2%	91.6%	90.8	105%
